A selection: hits, their analogues and other compounds. The true share with any hit is near 11%.
Tau ThT inhib – qHTS for Inhibitors of Tau Fibril Formation, Thioflavin T Binding | recombinant tau K18 P301L, heparin-induced fibrillization, ThT fluorescence | Potency, µM (series often up to 57.4 µM), inactives show at the highest dose activity, negative = inhibition, usual class: inhibitors | 270,000 tested, 2.1% active | AID 1460, 2008; note: potency is the fitted concentration of half-maximal effect; nearly all actives have a fitted effect of over 55% in size
Target sequence (P10636 561-689 P618L limits assumed): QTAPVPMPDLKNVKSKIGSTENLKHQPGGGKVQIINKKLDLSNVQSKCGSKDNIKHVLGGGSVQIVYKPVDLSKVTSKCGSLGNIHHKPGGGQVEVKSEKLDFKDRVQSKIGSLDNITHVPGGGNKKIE
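K18 P301L tau (15 uM + 0.24 uM Alexa 594-tagged), heparin 20 uM, NaOAc pH 7, 6 h 37 C; ThT 30 uM, 1 h RT, ex 450/em 510 nm.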
G9a block – qHTS Assay for Inhibitors of Histone Lysine Methyltransferase G9a; Histone-lysine N-methyltransferase EHMT2 (Homo sapiens), Q96KQ7; G9a H3K9 monomethylation, AlphaScreen, 2 h; Potency, µM (top dose mostly 102 µM), for inactives: top-dose activity, negative = inhibition, most hits filed as inhibitors; 350,000 tested, 8.8% active; AID 504332, 2011; note: potency is the fitted concentration of half-maximal effect; nearly all actives have a fitted effect of over 75% in size
Target sequence (Q96KQ7 913-1193 limits assumed): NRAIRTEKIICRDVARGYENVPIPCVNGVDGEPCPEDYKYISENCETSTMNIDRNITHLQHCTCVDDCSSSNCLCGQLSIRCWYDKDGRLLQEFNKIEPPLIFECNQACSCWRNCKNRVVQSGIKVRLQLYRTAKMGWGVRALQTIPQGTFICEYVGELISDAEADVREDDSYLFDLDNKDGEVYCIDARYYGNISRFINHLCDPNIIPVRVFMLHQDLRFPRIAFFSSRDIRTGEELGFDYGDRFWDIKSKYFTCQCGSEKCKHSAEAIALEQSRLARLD
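Chemiluminescent proximity detection of H3K9 monomethylation, read after 10 min bead incubation in the dark. Reaction: 20 nM G9a, 500 nM biotin-H3K9 peptide, 20 uM SAM cofactor, 2 h, room temperature, following 15 min enzyme-compound preincubation.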
Tau fibril FP – qHTS for Inhibitors of Tau Fibril Formation, Fluorescence Polarization | Potency, µM (top dose mostly 57.7 µM), inactives show at the top dose activity, negative = inhibition, usual class: inhibitors | Microtubule-associated protein tau (Homo sapiens), P10636 | K18 P301L tau heparin fibrillization, Alexa594 FP, 6 h | AID 1468, 2008 | 280,000 tested, 0.39% active; note: potency is the fitted concentration of half-maximal effect; nearly all actives have a fitted effect of over 55% in size
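Human tau K18 […] P301L fragment, 15 uM unlabeled plus 0.24 uM Alexa 594-labeled tau (final), with compound and 20 uM heparin in 100 mM sodium acetate pH 7; 6 hr at 37 C, then Alexa 594 FP read.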
Coupling enz – qHTS Assay for Inhibitors of Fructose-1,6-bisphosphate Aldolase from Giardia Lamblia: Coupling assay counterscreen | 290,000 tested, 0.67% active | activity change, negative = inhibition, % at 58.2 µM, hits read low | coupling enzyme system counterscreen, AmpLite Red fluorescence; in the data active = activity change below about -30%
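Final compound at 57.5 uM, incubated 10 min at RT with coupling enzyme reagent (glyceraldehyde-3-phosphate), then 20 min with substrate and AmpLite Red detection. Fluorescence read at 525/598 nm; tests interference with the coupling assay, not aldolase inhibition.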
Tau fluor cs – Counterscreen qHTS for Inhibitors of Tau Fibril Formation, Fluorescence Polarization; 280,000 tested, 0.93% active; Potency, µM (series often up to 57.7 µM), without a hit: top-dose activity change, negative = decrease; tau K18 P301L Alexa594 fluorescence, heparin fibrillization; AID 1463, 2008; note: potency is the fitted concentration of half-maximal effect; nearly all actives have a fitted effect of over 55% in size
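Human tau K18 P301L (15 uM unlabeled, 0.24 uM Alexa 594-labeled) in 100 mM sodium acetate pH 7 with 20 uM heparin, 6 hr at 37 C. ThT 30 uM added, 1 hr ambient; Alexa 594 FP and total fluorescence read at 555/632 nm.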
Sfp inh – qHTS Assay for Inhibitors of Bacillus subtilis Sfp phosphopantetheinyl transferase (PPTase); Biochemical Sfp PPTase activity, qHTS; Potency, µM, without a hit: largest response in the series, negative = inhibition, usual class: inhibitors; 4'-phosphopantetheinyl transferase ffp (Bacillus subtilis), Q9F4F7; 310,000 tested, 3.5% active; AID 1490, 2009;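 note: the enzyme is Sfp with the accession as filed and its product quenches rhodamine fluorescence; potency is the fitted concentration of half-maximal effect; 0% = enzyme reaction without inhibitor and -100% = no enzyme wells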
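Sfp 15 nM + cpd, 15 min RT; start w/ rhodamine-CoA 5 uM, BHQ-2-YbbR 12.5 uM (final); 50 mM Hepes pH 7.6, 10 mM MgCl2, 0.01% NP-40, 0.01% BSA; read 525/598 nm at 0 and 30 min.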
The depositor's hits bear a star; ? = inconclusive; nt = no result shown; [ ] = another dose, or the depositor's remark. Unless noted, calls come from the whole dose curve; as a rule, active = well fitted curve in the direction sought with a large enough effect; inconclusive = small, poorly fitted or top-dose-only effect, or another doubt; inactive = no such curve, though single readings can be large; an effect the other way counts as inactive or inconclusive. Unless noted, % is set by controls: 0 for no effect and ±100 for the full control effect.

SMILES	Tau ThT inhib	G9a block	Tau fibril FP	Coupling enz	Tau fluor cs	Sfp inh
Cc1ccc(S(=O)(=O)NCc2ccccc2)cc1C(=O)NCCc1ccc(S(N)(=O)=O)cc1	nt	-8%[12.7 µM]	nt	nt	nt	nt
COc1ccc(Cl)cc1CNCCSc1nnnn1C	-12%	18%[59 µM]	-2%	nt	-11%	nt
O=C1/C(=C/c2cccnc2)CCC/C1=C\c1cccnc1	6.3µM*	-28%	?	6	-16%	-7%
COc1ccc2c(c1)CC/C(=C\c1ccc(C)o1)C2=O	nt	50µM*	-18%	-16	-34%	45µM*
Cc1[nH]c(C(=O)O)c(C#N)c1C(=O)c1ccccc1	nt	?	nt	2	nt	-4%
CSCC[C@H](NC(=O)[C@@H](NC(=O)[C@H](CCC(=O)O)NC(=O)[C@H](CCSC)NC(=O)[C@H](CC(N)=O)NC(=O)[C@H](CCC(=O)O)NC(=O)[C@H](CC(N)=O)NC(=O)[C@H](CO)NC(=O)[C@H](C)N)[C@@H](C)O)C(=O)O	nt	nt	nt	-3	nt	-3%
CC(C)Sc1nc2[nH]ncc2c(=O)[nH]1	0%	35µM*	-2%	1	1%	50µM*
COc1cc2c(cc1OC)CN(Cc1cc(=O)oc3cc(C)c(C)cc13)CC2	?	7.9µM*	-8%	1	-8%	-9%
CC(C)CN1CCN(Cc2cccc3cccnc23)CC1CCO (stereo unspecified)	1%	2%	2%	-1	-3%	-5%
Cn1cnc(S(=O)(=O)N2CCC(C(=O)N3CCN(c4ccccc4F)CC3)CC2)c1	1%	2%[12.7 µM]	-11%	nt	-6%	nt
COc1ccccc1CNC(=O)c1ccccc1SCC(=O)NCc1ccco1	nt	3.2µM*	nt	nt	nt	nt
O=S(=O)(Nc1ccc2c(c1)OCCO2)c1c(F)cccc1F	nt	40µM*	nt	-2	nt	-4%
CC(C)NC(=O)COC(=O)C1CSC2(c3ccc(Br)cc3)CCC(=O)N12 (stereo unspecified)	0%	-5%	4%	4	3%	25%
COc1ccc(CC2(CO)CCN(S(=O)(=O)c3sccc3C)CC2)cc1	-9%	nt	-3%	-2	?	-6%
O=C(NCCCN1CCOCC1)c1ccc2c(c1)N(Cc1ccccc1)CCS2	-4%	0%[12.7 µM]	0%	1	-23%	-7%
Cc1nc2ccc(C(=O)N3c4ccccc4CC3C)cc2s1 (stereo unspecified)	-5%	22%[12.7 µM]	-3%	0	-4%	17%
COc1ccc(-n2nnc(-c3nsc(NC(=O)c4cccs4)n3)c2C)cc1OC	?	-7%[59 µM]	-7%	nt	-15%	nt
COc1ccc(/C=C(/C#N)c2nc(-c3ccc(Br)cc3)cs2)cc1	?	47%[59 µM]	?	nt	-23%	nt
Clc1ccccc1C1=CC(c2ccco2)n2ncnc2N1 (stereo unspecified)	-17%	35µM*	-1%	0	-8%	8%
O=S(=O)(c1ccc(NC(=S)NN=C2CCCCC2)cc1)N1CCOCC1	-18%	6.3µM*	8%	-9	-16%	-39%
CC(C)(C)NC(=S)N/N=C\c1ccc(-c2ccc([N+](=O)[O-])cc2)o1	7.1µM*	-11%[59 µM]	12%	-4	?	32µM*
COc1ccc(-c2nc3cnc(OC)nc3n(-c3ccccc3)c2=O)cc1	nt	5%[0.501 µM]	nt	4	nt	-1%
c1ccc2c(c1)OCC(c1nn3c(Cn4nnc5ccccc54)nnc3s1)O2 (stereo unspecified)	?	5µM*	12%	3	-8%	2.5µM*
O=C1NC(=S)N/C1=C/c1ccc(-c2c(Br)cc([N+](=O)[O-])cc2Br)o1	?	11µM*	0%	-2	?	-22%

Compound activity: PubChem BioAssay, National Center for Advancing Translational Sciences (NCATS)
